SNCA expr inh: inhibitors of alpha-synuclein (SNCA) gene expression | HEK-293 SNCA-luciferase knock-in, luminescence, 24 h | Potency, µM (highest dose often 57.2 µM), usual class: inhibitors | 0.17% of 140,000 active; also: nearly all actives have a fitted effect of over 45% in size
KDM5B inhibitor: KDM5B demethylase inhibition | Potency, µM (highest dose often 57.7 µM), usual class: inhibitors | AID 1347165 | Q9UGL1 | 2.6% of 220,000 active | KDM5B demethylase, FDH-coupled NADH fluorescence (FDH is formaldehyde dehydrogenase); also: nearly all actives have a fitted effect of over 70% in size
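Measured: NADH fluorescence change, 30 min, RT. System: KDM5BΔAP 200 nM final, H3K4me3 peptide, α-KG, Fe(II), ascorbate, NAD⁺ plus FDH, pH 7.5 HEPES. Compounds: titrated, 10 min pre-incubation with enzyme.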
SNCA viab count: cell viability loss counter-screen | Potency, µM (top dose mostly 57.1 µM), hits mostly cytotoxic | AID 1671193 | HEK-293-SNCA-luc viability, GF-AFC fluorescence, 24 h | 0.12% of 150,000 active; also: nearly all actives have a fitted effect of over 30% in size
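HEK-293-SNCA-luc cells (1500/well) plated 24 h, then exposed 24 h to a dilution series; GF-AFC added 30 min at 37C, fluorescence 405/540 nm; normalised to medium-only and DMSO wells, Hill fit.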
IP6K1 inhibitor: blocks human inositol hexakisphosphate kinase 1 | Q92551 | IP6K1 kinase, ADP-Glo luminescence, 2 h; stronger effect = lower value | activity change, % (series mostly up to about 58 µM) | 0.81% of 140,000 active | AID 1645851; in the data active = activity change below about -25%
Target sequence (Q92551 whole entry, looked up): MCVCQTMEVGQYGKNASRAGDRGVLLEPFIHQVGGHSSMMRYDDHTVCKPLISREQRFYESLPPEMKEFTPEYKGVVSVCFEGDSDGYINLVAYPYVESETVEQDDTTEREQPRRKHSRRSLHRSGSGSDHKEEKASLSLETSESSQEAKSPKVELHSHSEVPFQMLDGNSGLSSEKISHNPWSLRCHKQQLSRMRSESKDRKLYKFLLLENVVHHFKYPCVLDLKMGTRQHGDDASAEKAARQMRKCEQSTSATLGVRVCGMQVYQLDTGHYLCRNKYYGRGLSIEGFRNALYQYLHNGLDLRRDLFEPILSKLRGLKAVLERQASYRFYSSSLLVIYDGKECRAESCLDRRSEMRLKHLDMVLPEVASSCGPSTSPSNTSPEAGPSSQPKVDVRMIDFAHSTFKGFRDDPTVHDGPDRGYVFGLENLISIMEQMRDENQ
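ADP-Glo luminescence measures ADP made by human IP6K1 during a 2 h RT reaction with ATP/IP6 (mix at 1.3 mM/130 uM); top library doses 57.5 and 19.1 uM final.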
Numbers stand for hits; – = inactive; ? = inconclusive; · = no result shown; [ ] = another dose, or the depositor's remark. Sampled rows, rich in hits. Any-hit rate of the full collection: about 2.9%. Unless noted, calls follow the shape of the dose curve; as a rule, active = well fitted curve in the direction sought with a large enough effect; inconclusive = small, poorly fitted or top-dose-only effect, or another doubt; inactive = no such curve, though single readings can be large; an effect the other way counts as inactive or inconclusive.

SMILES	SNCA expr inh	KDM5B inhibitor	SNCA viab count	IP6K1 inhibitor
COCC(=O)N[C@H]1C[C@@H](Cc2cc(CN(C)c3ccccc3)on2)C1(C)C	–	–	–	–
COc1cccc(-c2cnc3n[nH]c(-c4ccc(F)cc4C)c3n2)c1	–	?	–	–
Cc1nn(CC(=O)N2CCCCCC2)c(=O)c2nc(-c3ccccc3)sc12	–	31.6µM	–	–
CC(C)C(=O)Nc1ccc2[nH]cc(C(C(=O)O)N3CCN(CC(=O)N(C)C)CC3)c2c1 (centres undefined)	·	–	·	·
Cc1ccc(S(=O)(=O)c2nc(-c3ccco3)oc2SCC(=O)c2ccc(Cl)cc2)cc1	–	–	–	–
Cc1ccc(CN2CCCC3(COc4ccccc4C(=O)N3)C2)cc1 (centres undefined)	–	35µM	–	–
CN(Cc1ccccc1)C(=O)C1CCCN1C(=O)c1cccc(-c2cccnc2)c1 (centres undefined)	·	·	·	–
O=C(c1ccccc1)N1CCn2c(nn(-c3ccc(C(F)(F)F)cc3)c2=O)C1	–	?	–	–
Cc1noc(C)c1-c1cccc(CCOc2cnc3c(ccn3CC(=O)O)c2)c1	–	40µM	–	–
CCOCC(=O)N[C@@H]1CN(c2ncccn2)C[C@H]1CO	–	?	–	–
Cc1cc(C)c(NC(=O)Cn2c(=O)n(Cc3ccc(C(=O)NCc4ccco4)cc3)c(=O)c3sccc32)c(C)c1	25µM	–	?	–
CN1Cc2ccc(NCc3ccccc3)nc2C(C)(C(=O)NCCOc2ccccc2)C1 (centres undefined)	–	32µM	?	–
CN(C)C[C@@H]1CN(c2ccccn2)C[C@H]1NC(=O)c1cccn1C	–	22µM	–	–
O=C(c1ccn(C(F)F)n1)N1CCc2nc(-c3ccc(Cl)cc3)[nH]c2C1	–	–	–	–
O=C(N[C@H]1CO[C@H]2[C@@H]1OC[C@@H]2Nc1nccc(-c2cccc(F)c2)n1)c1cccs1	–	35µM	–	–
CCCn1c(C)cc(C(=O)COC(=O)c2cc3ccccc3oc2=O)c1C	·	–	·	·
COc1cc(C)c2c(c1C)C[C@H]([C@H](C)C(=O)O)CC2	–	–	–	–
CN(C)c1ccc(C(=O)N2CCC(n3cc(-c4nc(-c5ccccc5)no4)nn3)C2)cc1 (centres undefined)	–	?	–	–
COc1cccc(C(=O)N[C@@H]2CN(c3ccccn3)C[C@H]2CN(C)C)c1OC	–	28.2µM	–	–
O=C(c1cc(-c2cccnc2)c2nncn2n1)N1CCOCC1	–	89µM	–	–
O=C1NC2(CN(C(=O)c3ccc4c(c3)OCO4)C2)Oc2ccccc21	–	–	–	–
O=C(NC1CCCCC1)c1ccc2nnc(-c3cccnc3)n2c1	–	·	–	–
COc1cccc(-n2nc(C(=O)O)cc2-c2ccc(C3CCCCC3)c(Cl)c2)c1	·	·	–	-38
COc1ccc(-c2nccc3c(=O)cc(N4CCOCC4)oc23)cc1OC	–	–	–	–
CCCNC(=O)c1cccc2c1CCN2C(=O)Nc1ccc(OC)cc1	28µM	–	–	–
SMILES	SNCA expr inh	KDM5B inhibitor	SNCA viab count	IP6K1 inhibitor
O=C(NC1CCN(c2nc3ncccc3o2)CC1)c1ccccc1F	–	?	–	–
Cc1cccc(C)c1NC(=O)Cn1c(=O)n(Cc2ccc(C(=O)NCc3ccco3)cc2)c(=O)c2sccc21	?	–	–	–
CCN1CC(C(=O)N2CCN(CCOc3ccccc3)CC2)CC1=O (centres undefined)	–	25µM	–	–
COc1ccc(-c2ccc3nnc(CNC(=O)c4ccc(OC)cc4C)n3n2)cc1	–	28µM	–	–
CN(C)C(=O)CCC[C@@H]1[C@H]2CCCN3CCC[C@@H](CN1C)[C@@H]23	–	–	–	–
Cn1c(=O)c2c(ncn2CC(O)COc2cccc3ccccc23)n(C)c1=O (centres undefined)	·	–	·	·
O=C(c1ccccc1)N1CCC2(CNc3ccccc3[S+](=O)([O-])N2)C1 (centres undefined)	–	–	–	–
CC(=O)N1CCN(C(=O)C2CCCN(c3nc4ncccc4o3)C2)CC1 (centres undefined)	–	?	–	–
COc1ccc(C2CC(=O)c3c(C)nc(Nc4ccc(F)cc4)nc3C2)c(OC)c1 (centres undefined)	·	–	·	·
COC(=O)CNC(=O)c1cc(-c2ccc(Cl)cc2Cl)c2nncn2n1	–	45µM	–	–
OCC1CN(c2ncccn2)CC12CCN(Cc1cc(Cl)ccc1F)CC2 (centres undefined)	–	25µM	–	–
O=c1cc(N2CCOCC2)oc2c(-c3ccc(F)c(Cl)c3)nccc12	?	20µM	–	–
O=C(Nc1ccc(F)cc1)c1ccc2cc[nH]c2n1	–	112µM	?	–
CN1CCC([C@@H]2CN(C(=O)c3ccccc3Cl)C[C@H]2C(N)=O)CC1	–	–	–[12.5 µM]	–
O=C1[C@H]2CN(Cc3ccc(F)c(Cl)c3)C[C@H]2C(=O)N1CCc1ccccc1	–	13µM	–	–
Cc1cccc(CS(=O)(=O)CC2Nc3ccc(C(=O)NCc4ccccc4)cc3NC2=O)c1 (centres undefined)	?	?	–	–
O=C(NC1CCN(c2nc3ncccc3o2)CC1)c1ccccc1Cl	–	?	–	–
COCc1cc(C)nc2sc3c(c12)NC(c1ccc(O)c(OC)c1)N(c1ccccc1)C3=O (centres undefined)	–	?	?	–
O=C(c1cc(-c2cccs2)[nH]n1)N1CCc2c(nc3cc(-c4ccccc4)[nH]n3c2=O)C1	–	32µM	–	–
CCCOc1ccc(-c2nc(C#N)c(NCCN3CCOCC3)o2)cc1	·	–	·	·
Cc1cc(C)cc(NC(=O)CC(=O)N2CCN(C)C3(CCN(C)CC3)C2)c1	–	–	–	–
C[C@@H](NC(=O)c1nc2ccccc2[nH]1)c1onc(-c2ccc(F)cc2)c1C(=O)O	–	35µM	–	–
CCC(CC)C(=O)NC[C@@H]1C=C(C)[C@H](Cc2nc3ccc(OC)cc3[nH]2)C[C@H]1C(C)C	?	?	39.8µM	–
CNc1nc2c(s1)C(c1ccccc1F)CC(=O)N2 (centres undefined)	–	35µM	–	–
CCN(Cc1nccn1C)C(=O)c1cc(-c2cnc(N)nc2)nc2c(C)cccc12	–	28.2µM	–	–
COCc1cc(C[C@@H]2C[C@H](NS(=O)(=O)c3ccccc3)C2(C)C)no1	–	–	–	–
O=C(Cc1cccc(F)c1)N1CCCC(Cc2nc(C3CCOCC3)no2)C1 (centres undefined)	–	28µM	–	–
Cc1nn2c(c1-c1ccccc1OCc1ccccc1)N(CC1CC1)CCC2	?	35µM	10µM	–
Cc1n[nH]c(C)c1C(NC(=O)c1c(C)c2cccc(C)c2n1C)C(=O)O (centres undefined)	–	–	–	–
O=C(c1cncs1)N1CCc2c(cc(-c3cccc(F)c3)c(=O)n2CCN2CCCCC2)C1	–	28µM	–	–
